Bioassay records deposited in PubChem by National Center for Advancing Translational Sciences (NCATS).
Hits are enriched below; roughly 12% of the tested compounds scored in any of these assays.
Gal4-VP16 FLuc: inhibits Gal4-VP16 luciferase reporter, ROR gamma counter-screen | Potency, µM (top dose mostly 53.6 µM), inactives show at the top dose activity, negative = inhibition, hits mostly inhibitors | 3.5% of 310,000 active | Drosophila S2 Gal4-VP16 UAS-luciferase, luminescence, 20 h;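 also: Gal4-VP16 expression switched on by copper sulfate through the metallothionein promoter; nearly all actives have a fitted effect of over 50% in size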
Sfp PPTase inh: blocks B. subtilis Sfp PPTase activity. Q9F4F7. Biochemical Sfp PPTase activity, qHTS. Potency, µM, inactives show largest response in the series, negative = inhibition, most hits filed as inhibitors. 3.5% of 310,000 active. AID 1490;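 also: the enzyme is Sfp with the accession as filed and its product quenches rhodamine fluorescence; 0% = enzyme reaction without inhibitor and -100% = no enzyme wells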
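Reaction rates are the 30-min fluorescence difference (ex 525, em 598 nm) in wells containing 15 nM Sfp, 5 uM rhodamine-CoA and 12.5 uM BHQ-2-YbbR at pH 7.6 with 10 mM MgCl2.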
ALDH1A1 block: inhibitors of human aldehyde dehydrogenase 1A1 | P00352 | Purified ALDH1A1, NADH fluorescence, propionaldehyde substrate | Potency, µM (titrated, usually from 75.3 µM), for the others: at the top dose activity, negative = inhibition, hits mostly inhibitors | 7.3% of 220,000 active; active = well fitted inhibition curve with a large enough effect, not every such curve was filed as active; inconclusive = small, poorly fitted or top-dose-only effect, or another doubt; inactive = no such curve, though single readings can be large or run the other way;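 also: plate controls were no enzyme wells and a reference inhibitor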
Target sequence (P00352 whole entry, looked up): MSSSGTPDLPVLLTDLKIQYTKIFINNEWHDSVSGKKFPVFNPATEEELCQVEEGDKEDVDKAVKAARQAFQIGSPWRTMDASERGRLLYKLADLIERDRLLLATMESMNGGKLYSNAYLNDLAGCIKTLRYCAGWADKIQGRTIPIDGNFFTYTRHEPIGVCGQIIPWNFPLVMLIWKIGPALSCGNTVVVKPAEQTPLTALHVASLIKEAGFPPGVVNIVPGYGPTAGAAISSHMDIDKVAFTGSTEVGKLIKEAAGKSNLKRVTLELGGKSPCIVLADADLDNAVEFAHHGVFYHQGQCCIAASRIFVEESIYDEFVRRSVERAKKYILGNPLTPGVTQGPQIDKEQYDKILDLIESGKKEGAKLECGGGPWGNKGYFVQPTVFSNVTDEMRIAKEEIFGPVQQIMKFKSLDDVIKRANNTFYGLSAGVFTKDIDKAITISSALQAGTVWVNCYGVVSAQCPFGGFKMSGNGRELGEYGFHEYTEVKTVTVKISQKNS
RORgamma inh: ROR gamma (mouse) transcription inhibition; Drosophila S2 Gal4-RORgamma UAS-luciferase reporter, 20 h; Potency, µM (series often up to 53.6 µM), inactives show at the highest dose activity change, negative = inhibition, usual class: inhibitors; 5.4% of 310,000 active; also: nearly all actives have a fitted effect of over 60% in size
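Drosophila S2 cells stably expressing Gal4-DBD/mouse RORγ fusion under metallothionein promoter plus UAS-luciferase; compound 1 h, then 700 uM CuSO4 induction for 20 h at ambient temperature; inhibition read as reduced luminescence.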
PLK1 PBD inh: blocks phosphopeptide binding to human PLK1 polo-box domain. 2.8% of 360,000 active. Plk1 PBD binding of FITC phosphopeptide, fluorescence polarization. Potency, µM, for inactives: max response, negative = inhibition, usual class: inhibitors; also: series mostly up to about 57 µM; nearly all actives have a fitted effect of over 65% in size
Starred values were filed as active, the others as inactive; ? = inconclusive; . = no result given; [ ] = dose if it differs, or a comment. Unless noted, calls follow the shape of the dose curve; as a rule, active = well fitted curve in the direction sought with a large enough effect; inconclusive = small, poorly fitted or top-dose-only effect, or another doubt; inactive = no such curve, though single readings can be large; an effect the other way counts as inactive or inconclusive. Unless noted, % is scaled to controls: 0 for no effect and ±100 for the full control effect; potency is read from the fitted curve at half-maximal effect.

SMILES | Gal4-VP16 FLuc | Sfp PPTase inh | ALDH1A1 block | RORgamma inh | PLK1 PBD inh
COc1cccc([C@@H]2Oc3ccc(Br)cc3C[C@H]2OC(=O)Nc2cc(OC)c(OC)c(OC)c2)c1 | -9% | 3% | -6% | 8% | .
O=c1cc(O)c2sc3nc(-c4cccnc4)cc(C(F)(F)F)c3c2[nH]1 | 10% | -18% | 8.9µM* | 4% | -10%
CCCCNC(=O)C1(C)CCN1C(=O)c1oc2ccccc2c1C (stereo not drawn) | . | . | . | . | 6%
Fc1ccccc1Nc1nc2c(s1)CCc1ccccc1-2 | ? | 3.2µM* | 5% | 20% | .
CN(c1ccccc1)S(=O)(=O)c1cccc(C(=O)Nc2ccc3c(c2)CCC3)c1 | 0% | 7% | 10µM* | ? | 1%
COCc1cn(CC(C)n2c(=O)c3ccccc3n2Cc2cc(C(C)C)no2)nn1 (stereo not drawn) | . | . | . | . | -2%
Cn1ncc([N+](=O)[O-])c1C(=O)Nc1nc2ccccc2n1CCN1CCCCC1 | ? | 12% | ? | 3.5µM* | -5%
S=c1[nH]nc(-c2ccco2)n1/N=C/c1ccccn1 | -2% | 79µM* | -8% | -22% | .
O=S(=O)(CCOc1ccccc1)c1nc2ccccc2[nH]1 | -12% | 14% | 6.3µM* | ? | -10%
C/C(=N/Nc1nc(-c2ccc(Cl)cc2)cs1)c1cccs1 | 24% | 40µM* | 16µM* | 0% | -7%
CN(C)c1ccc(CC(=O)N2CCCCC2c2cc(C(=O)Nc3cccc(C#N)c3)no2)cc1 (stereo not drawn) | . | . | . | . | -9%
S=C(Nc1nc2c(s1)CCCC2)NC1CC1 | 1.8µM* | -29% | . | 1.3µM* | ?
O=C(C(=O)N1CCN(c2ccccc2)CC1)c1ccccc1 | . | . | . | . | -10%
Cc1ccc2c(c1)c(N=O)c(O)n2Cc1ccc(Cl)cc1 | ? | -5% | -7% | ? | -8%
COc1ccc(-n2c(Cc3cccn3C)nnc2SCC(=O)Nc2cccc(Cl)c2)cc1 | -6% | -12% | ? | 50% | 5%
O=C(NC(=S)Nc1cc(Cl)ccc1N1CCOCC1)c1ccc(-c2cccc(Cl)c2)o1 | -3% | -3% | 1% | -18% | -6%
CCC1CO1 (stereo not drawn) | 1% | . | -2% | 5% | .
O=S(=O)(NC1CCCc2ccccc21)c1cnc[nH]1 (stereo not drawn) | ? | 15% | 22% | 13µM* | -1%
CC(/C=C1\SC(=S)N(CCCC(=O)Nc2ccc(C(=O)O)c(O)c2)C1=O)=C\c1ccccc1 | -25% | ? | 6.3µM* | -27% | 27µM*
O=C(Nc1nccs1)c1cc(Cl)ccc1[N+](=O)[O-] | ? | 5% | -6% | 13µM* | -8%
CC(/C=N/NC(=O)c1cc(C2CC2)[nH]n1)=C\c1ccccc1 | 5% | 16% | . | -9% | -4%
Cc1ccc(NC(=O)C2CCN(S(=O)(=O)c3c(C)noc3/C=C/c3ccco3)CC2)nc1 | -2% | 9% | ? | 6% | -10%
C=C(C(C)=O)C(O)c1ccco1 (stereo not drawn) | 7% | ? | ? | 36% | .
O=C(CSc1nnc(-c2cccnc2)n1-c1ccc(SC(F)F)cc1)N1CCCc2ccccc21 | -15% | -10% | 20µM* | ? | -16%
N#Cc1c(/N=C/c2ccco2)sc2c1CCC2 | 8% | -12% | -5% | 21% | -11%
SMILES | Gal4-VP16 FLuc | Sfp PPTase inh | ALDH1A1 block | RORgamma inh | PLK1 PBD inh
CC1CCC2(CC1)C(Nc1cccc(Cl)c1)=NC(=S)N2CC#N (stereo not drawn) | 3.2µM* | 18% | -4% | 3.5µM* | -8%
C=C1C=CS(=O)(=O)N(C(C)C(=O)OC)C1 (stereo not drawn) | -4% | -10% | . | -16% | .
CCC(=O)Nc1ccc(Cl)c(NC(=S)NC(=O)COc2ccccc2)c1 | 19% | -2% | 3% | 10% | 27µM*
CCCCn1c(SCC(=O)Nc2ccccc2C(F)(F)F)nc2ccsc2c1=O | 1% | -15% | 28µM* | 4% | 0%
COc1ccc(Cl)cc1-c1cc(C(=O)Nc2ccc(C(C)(C)C)cc2)[nH]n1 | . | . | . | . | 2%
COC1OCC(O)C(NC(=O)N(C)N=O)C1O (stereo not drawn) | . | . | . | . | 5%
Cc1cccnc1-n1c(CCN2C(=O)c3ccccc3C2=O)nc2ccccc2c1=O | 0% | 11% | 18µM* | ? | -6%
NC(=O)N/N=C/c1cn(-c2ccccc2)nc1-c1cccs1 | 1% | -3% | ? | 33% | 2%
CCc1cc2c(NC(C(=O)O)C(C)C)ncnc2s1 (stereo not drawn) | -4% | 20% | 16µM* | 6% | -7%
C/C(=N\NC(=O)c1cc2ccccc2cc1O)c1ccc2c(c1)OCO2 | ? | -11% | 1% | 16µM* | -8%
CCOc1cc(/C=N/NC(=O)Cn2nc([N+](=O)[O-])cc2C)ccc1OCc1ccc(F)cc1 | -17% | 45µM* | 4% | -36% | -21%
NS(=O)(=O)c1ccc(NC(=S)N2CCN(S(=O)(=O)c3ccc(F)cc3)CC2)cc1 | -1% | -20% | ? | 29% | .
C=CCOc1ccc(/C=N\NC(N)=S)cc1 | 24% | -15% | -4% | 32% | -29%
CC(C)(C)NC(=O)NC(=O)CN1CCN(C(c2ccccc2)c2ccccc2)CC1 | 3% | -5% | 0% | ? | -2%
Cc1cc(C)c(-n2c(C)cc(/C=C3/NC(=O)NC3=O)c2C)c(C)c1 | -2% | -19% | 14µM* | -1% | -5%
CC(=O)Nc1ccc(SCC(=O)c2cc(C)ccc2C)cc1 | -21% | -4% | . | -9% | 19µM*
Cc1c(C(=O)OCC(C)C)[nH]c2c1C(=O)CC(c1ccco1)C2 (stereo not drawn) | 1% | 40µM* | 11µM* | ? | -10%
CC1NC(=O)NC1CCCCC(=O)O (stereo not drawn) | -2% | 11% | 3% | -14% | 11µM*
CCN(CC)CCOC(=O)c1ccc(N/C=C(/C#N)c2nc(-c3ccc4c(c3)OCO4)cs2)cc1 | -4% | 20µM* | . | -21% | 9%
Nc1nc(-c2ccccc2)c(-c2ccccc2)n1N | 1.4µM* | 14% | . | 0.4µM* | 7%
O=c1cc(Nc2ccc3c(c2)OCCO3)[nH]c(=O)n1C1CCCCC1 | 2% | -3% | 1µM* | 7% | 0%
COc1ccc(C(=O)NC(=S)N2CC(C)OC(C)C2)cc1OC (stereo not drawn) | ? | ? | -14% | 7.9µM* | -10%
COc1cccc(CNc2nc3cc(-c4ccsc4)sc3c(=O)n2C)c1OC | . | . | . | . | 2%
CCn1c2ccccc2c2cc(NC(=O)CSc3nnc(-c4ccc(OC)c(OC)c4)n3N)ccc21 | -7% | 13% | ? | ? | -8%
COc1cc(NS(=O)(=O)c2ccc(NC(=S)NC(=O)C3CCCC3)cc2)nc(OC)n1 | -8% | -26% | 25µM* | -3% | ?
Cc1ccc(-c2nnc(N3CCN(C(=O)COc4ccccc4)CC3)c3ccccc23)cc1 | -4% | -13% | 28µM* | 5% | -1%
O=S(=O)(c1ccccc1)c1cccc(S(=O)(=O)N2CCCCC2)c1 | ? | 0% | 2.2µM* | -31% | -2%
